# Publication PMC5540273 (PLoS ONE, 2017)
# Like-named read-outs stand apart in the source and are kept apart here.
# Tests used:
# Details in all cases: n = 1
# PRKCQ = system: PRKCQ
# PRKD1 = system: PRKD1
# PRKD2 = system: PRKD2
# PRKD3 = system: PRKD3
# PRKG1 = system: PRKG1
# PRKG2 = system: PRKG2
# PRKR = system: T1, PRKR
# T1 construct: gene EIF2AK2
# PRKX = system: PRKX
# PRP4 = system: PRP4
# PYK2 = system: T2, PYK2
# T2 construct: gene PTK2B
# QSK = system: QSK
# RAF1 = system: RAF1
# RET = system: RET
# RIOK1 = system: RIOK1
# RIOK2 = system: RIOK2
# RIOK3 = system: RIOK3
# RIPK1 = system: RIPK1
# RIPK2 = system: RIPK2
# RIPK4 = system: RIPK4
# RIPK5 = system: RIPK5
# [1] = concentration: 1 μM, replicates: in singlicate
# 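Also: KINOMEscan kinase panel screen.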
smiles,measurement,setting,value
Cc1c(Cn2ccn3c(=O)cc(N4CCOCC4)nc23)cccc1C(F)(F)F [GSK2289044],%Inh,PRKCQ; [1],3%
same,%Inh,PRKD1; [1],6%
same,%Inh,PRKD2; [1],19%
same,%Inh,PRKD3; [1],0%
same,%Inh,PRKG1; [1],0%
same,%Inh,PRKG2; [1],9%
same,%Inh,PRKR; [1],4%
same,%Inh,PRKX; [1],25%
same,%Inh,PRP4; [1],0%
same,%Inh,PYK2; [1],0%
same,%Inh,QSK; [1],3%
same,%Inh,RAF1; [1],5%
same,%Inh,RET; [1],8%
same,%Inh,RIOK1; [1],3%
same,%Inh,RIOK2; [1],34%
same,%Inh,RIOK3; [1],5%
same,%Inh,RIPK1; [1],9%
same,%Inh,RIPK2; [1],10%
same,%Inh,RIPK4; [1],0%
same,%Inh,RIPK5; [1],0%
CC(=O)Nc1nc2cnc(Nc3cc(NC(=O)c4cccc(CCC#N)c4)ccc3C)nc2s1,%Inh,PRKCQ; [1],9%
same,%Inh,PRKD1; [1],0%
same,%Inh,PRKD2; [1],2%
same,%Inh,PRKD3; [1],12%
same,%Inh,PRKG1; [1],15%
same,%Inh,PRKG2; [1],10%
same,%Inh,PRKR; [1],8%
same,%Inh,PRKX; [1],13%
same,%Inh,PRP4; [1],1%
same,%Inh,PYK2; [1],0%
same,%Inh,QSK; [1],0%
same,%Inh,RAF1; [1],88%
same,%Inh,RET; [1],51%
same,%Inh,RIOK1; [1],0%
same,%Inh,RIOK2; [1],17%
same,%Inh,RIOK3; [1],10%
same,%Inh,RIPK1; [1],0%
same,%Inh,RIPK2; [1],0%
same,%Inh,RIPK4; [1],0%
same,%Inh,RIPK5; [1],5%
Cc1ccc(NC(=O)Nc2cccc(C(F)(F)F)c2)cc1 [GSK955403],%Inh,PRKCQ; 1 µM,24%
same,%Inh,PRKD1; 1 µM,18%
same,%Inh,PRKD2; 1 µM,0%
same,%Inh,PRKD3; 1 µM,1%
same,%Inh,PRKG1; 1 µM,19%
same,%Inh,PRKG2; 1 µM,0%
same,%Inh,PRKR; 1 µM,13%
same,%Inh,PRKX; 1 µM,1%
same,%Inh,PRP4; 1 µM,10%
same,%Inh,PYK2; 1 µM,0%
same,%Inh,QSK; 1 µM,0%
same,%Inh,RAF1; 1 µM,8%
same,%Inh,RET; 1 µM,0%
same,%Inh,RIOK1; 1 µM,17%
same,%Inh,RIOK2; 1 µM,0%
same,%Inh,RIOK3; 1 µM,0%
same,%Inh,RIPK1; 1 µM,7%
same,%Inh,RIPK2; 1 µM,8%
same,%Inh,RIPK4; 1 µM,0%
same,%Inh,RIPK5; 1 µM,0%
Cn1ccc2ncnc(Oc3ccc(NC(=O)Nc4ccccc4)cc3)c21,%Inh,PRKCQ; [1],13%
same,%Inh,PRKD1; [1],0%
same,%Inh,PRKD2; [1],2%
same,%Inh,PRKD3; [1],0%
same,%Inh,PRKG1; [1],7%
same,%Inh,PRKG2; [1],31%
same,%Inh,PRKR; [1],0%
same,%Inh,PRKX; [1],0%
same,%Inh,PRP4; [1],0%
same,%Inh,PYK2; [1],0%
same,%Inh,QSK; [1],0%
same,%Inh,RAF1; [1],0%
same,%Inh,RET; [1],17%
same,%Inh,RIOK1; [1],19%
same,%Inh,RIOK2; [1],12%
same,%Inh,RIOK3; [1],29%
same,%Inh,RIPK1; [1],5%
same,%Inh,RIPK2; [1],26%
same,%Inh,RIPK4; [1],0%
same,%Inh,RIPK5; [1],0%
Clc1cc(Cl)cc(Nc2ccnc(Nc3cc(Cl)cc(Cl)c3)n2)c1 [GSK175726],%Inh,PRKCQ; [1],0%
same,%Inh,PRKD1; [1],0%
same,%Inh,PRKD2; [1],12%
same,%Inh,PRKD3; [1],0%
same,%Inh,PRKG1; [1],0%
same,%Inh,PRKG2; [1],12%
same,%Inh,PRKR; [1],14%
same,%Inh,PRKX; [1],10%
same,%Inh,PRP4; [1],6%
same,%Inh,PYK2; [1],19%
same,%Inh,QSK; [1],0%
same,%Inh,RAF1; [1],17%
same,%Inh,RET; [1],10%
same,%Inh,RIOK1; [1],34%
same,%Inh,RIOK2; [1],91.7%
same,%Inh,RIOK3; [1],35%
same,%Inh,RIPK1; [1],0%
same,%Inh,RIPK2; [1],41%
same,%Inh,RIPK4; [1],10%
same,%Inh,RIPK5; [1],6%
CC(C)(C)c1ccc(C(=O)Nc2cn3cc(Cl)ccc3n2)cc1,%Inh,PRKCQ; [1],18%
same,%Inh,PRKD1; [1],0%
same,%Inh,PRKD2; [1],0%
same,%Inh,PRKD3; [1],0%
same,%Inh,PRKG1; [1],0%
same,%Inh,PRKG2; [1],0%
same,%Inh,PRKR; [1],0%
same,%Inh,PRKX; [1],0%
same,%Inh,PRP4; [1],0%
same,%Inh,PYK2; [1],96.6%
same,%Inh,QSK; [1],3%
same,%Inh,RAF1; [1],0%
same,%Inh,RET; [1],0%
same,%Inh,RIOK1; [1],25%
same,%Inh,RIOK2; [1],0%
same,%Inh,RIOK3; [1],0%
same,%Inh,RIPK1; [1],0%
same,%Inh,RIPK2; [1],5%
same,%Inh,RIPK4; [1],0%
same,%Inh,RIPK5; [1],0%
COc1cccc(NC(=O)NC2CCN(c3ccnc(Nc4ccc(F)cc4)n3)C2)c1 (centres unmarked) [GSK1379721],%Inh,PRKCQ; [1],3%
same,%Inh,PRKD1; [1],0%
same,%Inh,PRKD2; [1],0%
same,%Inh,PRKD3; [1],19%
same,%Inh,PRKG1; [1],0%
same,%Inh,PRKG2; [1],0%
same,%Inh,PRKR; [1],1%
same,%Inh,PRKX; [1],21%
same,%Inh,PRP4; [1],47%
same,%Inh,PYK2; [1],0%
same,%Inh,QSK; [1],3%
same,%Inh,RAF1; [1],3%
same,%Inh,RET; [1],0%
same,%Inh,RIOK1; [1],16%
same,%Inh,RIOK2; [1],0%
same,%Inh,RIOK3; [1],13%
same,%Inh,RIPK1; [1],29%
same,%Inh,RIPK2; [1],2%
same,%Inh,RIPK4; [1],17%
same,%Inh,RIPK5; [1],18%
Cc1csc(-c2nc(Nc3ccncc3)c3ccccc3n2)n1 [GW869640],%Inh,PRKCQ; [1],5%
same,%Inh,PRKD1; [1],69%
same,%Inh,PRKD2; [1],78%
same,%Inh,PRKD3; [1],71%
same,%Inh,PRKG1; [1],2%
same,%Inh,PRKG2; [1],12%
same,%Inh,PRKR; [1],33%
same,%Inh,PRKX; [1],0%
same,%Inh,PRP4; [1],0%
same,%Inh,PYK2; [1],0%
same,%Inh,QSK; [1],35%
same,%Inh,RAF1; [1],0%
same,%Inh,RET; [1],0%
same,%Inh,RIOK1; [1],38%
same,%Inh,RIOK2; [1],39%
same,%Inh,RIOK3; [1],1%
same,%Inh,RIPK1; [1],0%
same,%Inh,RIPK2; [1],52%
same,%Inh,RIPK4; [1],44%
same,%Inh,RIPK5; [1],34%
Fc1cccc(COc2nnc(-c3ccc4c(c3)CCO4)o2)c1,%Inh,PRKCQ; [1],22%
same,%Inh,PRKD1; [1],0%
same,%Inh,PRKD2; [1],1%
same,%Inh,PRKD3; [1],0%
same,%Inh,PRKG1; [1],0%
same,%Inh,PRKG2; [1],0%
same,%Inh,PRKR; [1],0%
same,%Inh,PRKX; [1],0%
same,%Inh,PRP4; [1],8%
same,%Inh,PYK2; [1],10%
same,%Inh,QSK; [1],7%
same,%Inh,RAF1; [1],4%
same,%Inh,RET; [1],5%
same,%Inh,RIOK1; [1],9%
same,%Inh,RIOK2; [1],0%
same,%Inh,RIOK3; [1],0%
same,%Inh,RIPK1; [1],0%
same,%Inh,RIPK2; [1],0%
same,%Inh,RIPK4; [1],0%
same,%Inh,RIPK5; [1],15%
COc1cccc(-c2cc(-c3c[nH]nc3-c3ccccn3)ccn2)c1 [GW680338],%Inh,PRKCQ; [1],2%
same,%Inh,PRKD1; [1],62%
same,%Inh,PRKD2; [1],47%
same,%Inh,PRKD3; [1],34%
same,%Inh,PRKG1; [1],6%
same,%Inh,PRKG2; [1],0%
same,%Inh,PRKR; [1],0%
same,%Inh,PRKX; [1],0%
same,%Inh,PRP4; [1],26%
same,%Inh,PYK2; [1],0%
same,%Inh,QSK; [1],17%
same,%Inh,RAF1; [1],25%
same,%Inh,RET; [1],21%
same,%Inh,RIOK1; [1],1%
same,%Inh,RIOK2; [1],3%
same,%Inh,RIOK3; [1],91.4%
same,%Inh,RIPK1; [1],19%
same,%Inh,RIPK2; [1],27%
same,%Inh,RIPK4; [1],0%
same,%Inh,RIPK5; [1],5%
